Whole data set: some 16,000 sequences, median “rpm ratio (pull-down/input)” near 0.94, cut for the highest 2% near 1.7. Many of the other results were omitted from the sample, so the highest values are more common in it than they were.

This test addresses T1, MBP-FoxP1dN (Mus musculus, UniProt P58462 326-579).
T1 sequence: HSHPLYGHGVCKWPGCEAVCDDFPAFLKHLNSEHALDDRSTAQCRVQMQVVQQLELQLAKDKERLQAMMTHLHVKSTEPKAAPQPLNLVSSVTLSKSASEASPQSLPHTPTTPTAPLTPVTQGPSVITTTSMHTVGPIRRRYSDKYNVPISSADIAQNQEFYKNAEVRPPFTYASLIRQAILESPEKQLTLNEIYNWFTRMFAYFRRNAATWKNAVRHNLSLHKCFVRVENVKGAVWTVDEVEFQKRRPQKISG
As to the kind of experiment: PD-seq (MBP pull-down with sequencing); 20 mM Tris-HCl pH 7.5, 100 mM NaCl, 1.5 mM MgCl2, 0.4 uM protein, 0.1 uM dsDNA library, 30 min, room temperature, amylose pull-down; high values mean tight binding. To be noted: protein: recombinant; tags: His6-MBP; chain copies: 2; dsDNA, one strand shown. A digest of the protocol:
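Binding is given as reads-per-million enrichment, pull-down over input, with replicates pooled. The bait was an N-terminus-lacking mouse FoxP3 or FoxP1 fragment with a His6-MBP tag, expressed in E. coli and used at 0.4 µM with 0.1 µM Klenow-filled degenerate double-stranded DNA library for 30 min at room temperature in Tris pH 7.5 buffer with NaCl and MgCl2. Amylose resin pull-down with three washes was followed by proteinase K release, PCR barcoding and Illumina sequencing.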
Turning to “GATGATTGTTCTCCCAGCTGATGAATTAAGGCGATCGAGTAAACAAATTTTCCTAATCTTTCTGTTCAAGCGCCATCTAC”, the binding signal was 0.912 RPM ratio (pull-down/input).

As to “GATGATTGTTCTCCCAGCTGATGAATTGTTGATATCGAGTAAACAAATTTTCCTAATCTTTCTGTTCAAGCGCCATCTAC”, the binding signal is 2.16 RPM ratio (pull-down/input).

Regarding “GATGATTGTTCTCCCAGCTGATGAATTCTATACATCGAGTAAACAAATTTTCCTAATCTTTCTGTTCAAGCGCCATCTAC”, the binding signal was 1.08 RPM ratio (pull-down/input).

For “GATGATTGTTCTCCCAGCTGATGAATTGTAGTGCTCGAGTAAACAAATTTTCCTAATCTTTCTGTTCAAGCGCCATCTAC”, the binding signal is 1.04 RPM ratio (pull-down/input).

Regarding “GATGATTGTTCTCCCAGCTGATGAATTTGATGACTCGAGTAAACAAATTTTCCTAATCTTTCTGTTCAAGCGCCATCTAC”, the binding signal is 0.974 RPM ratio (pull-down/input).

With “GATGATTGTTCTCCCAGCTGATGAATTCCGGGATTCGAGTAAACAAATTTTCCTAATCTTTCTGTTCAAGCGCCATCTAC”, the binding signal was 0.754 RPM ratio (pull-down/input).

As for “GATGATTGTTCTCCCAGCTGATGAATTTGATGTATCGAGTAAACAAATTTTCCTAATCTTTCTGTTCAAGCGCCATCTAC”, the binding signal is 1.25 RPM ratio (pull-down/input).

For “GATGATTGTTCTCCCAGCTGATGAATTAGCACCGTCGAGTAAACAAATTTTCCTAATCTTTCTGTTCAAGCGCCATCTAC”, the binding signal is 0.962 RPM ratio (pull-down/input).

With “GATGATTGTTCTCCCAGCTGATGAATTGTTTACTTCGAGTAAACAAATTTTCCTAATCTTTCTGTTCAAGCGCCATCTAC”, the binding signal was 2.82 RPM ratio (pull-down/input).

Take “GATGATTGTTCTCCCAGCTGATGAATTGGACGTGTCGAGTAAACAAATTTTCCTAATCTTTCTGTTCAAGCGCCATCTAC”: the binding signal is 0.855 RPM ratio (pull-down/input).

Take “GATGATTGTTCTCCCAGCTGATGAATTGACGAACTCGAGTAAACAAATTTTCCTAATCTTTCTGTTCAAGCGCCATCTAC”: the binding signal was 1.03 RPM ratio (pull-down/input).

Consider “GATGATTGTTCTCCCAGCTGATGAATTGTCTCCATCGAGTAAACAAATTTTCCTAATCTTTCTGTTCAAGCGCCATCTAC”, for which the binding signal is 1.11 RPM ratio (pull-down/input).

Turning to “GATGATTGTTCTCCCAGCTGATGAATTTCTTTGGTCGAGTAAACAAATTTTCCTAATCTTTCTGTTCAAGCGCCATCTAC”, the binding signal is 0.881 RPM ratio (pull-down/input).

“GATGATTGTTCTCCCAGCTGATGAATTGTGTGTGTCGAGTAAACAAATTTTCCTAATCTTTCTGTTCAAGCGCCATCTAC”: the binding signal is 1.52 RPM ratio (pull-down/input).

As to “GATGATTGTTCTCCCAGCTGATGAATTAGCCGTATCGAGTAAACAAATTTTCCTAATCTTTCTGTTCAAGCGCCATCTAC”, the binding signal is 0.934 RPM ratio (pull-down/input).

For “GATGATTGTTCTCCCAGCTGATGAATTCAGCACTTCGAGTAAACAAATTTTCCTAATCTTTCTGTTCAAGCGCCATCTAC”, the binding signal is 0.847 RPM ratio (pull-down/input).

Regarding “GATGATTGTTCTCCCAGCTGATGAATTATCAATATCGAGTAAACAAATTTTCCTAATCTTTCTGTTCAAGCGCCATCTAC”, the binding signal was 1.96 RPM ratio (pull-down/input).

For “GATGATTGTTCTCCCAGCTGATGAATTATATTTTTCGAGTAAACAAATTTTCCTAATCTTTCTGTTCAAGCGCCATCTAC”, the binding signal is 1.61 RPM ratio (pull-down/input).

As to “GATGATTGTTCTCCCAGCTGATGAATTTATGTTGTCGAGTAAACAAATTTTCCTAATCTTTCTGTTCAAGCGCCATCTAC”, the binding signal is 2.86 RPM ratio (pull-down/input).

Regarding “GATGATTGTTCTCCCAGCTGATGAATTGTTTTAGTCGAGTAAACAAATTTTCCTAATCTTTCTGTTCAAGCGCCATCTAC”, the binding signal was 1.44 RPM ratio (pull-down/input).

Turning to “GATGATTGTTCTCCCAGCTGATGAATTGCGAATATCGAGTAAACAAATTTTCCTAATCTTTCTGTTCAAGCGCCATCTAC”, the binding signal is 1.17 RPM ratio (pull-down/input).

Consider “GATGATTGTTCTCCCAGCTGATGAATTTGATATGTCGAGTAAACAAATTTTCCTAATCTTTCTGTTCAAGCGCCATCTAC”, for which the binding signal is 1 RPM ratio (pull-down/input).

Turning to “GATGATTGTTCTCCCAGCTGATGAATTCTATTCATCGAGTAAACAAATTTTCCTAATCTTTCTGTTCAAGCGCCATCTAC”, the binding signal is 0.915 RPM ratio (pull-down/input).

Regarding “GATGATTGTTCTCCCAGCTGATGAATTGAGTGTATCGAGTAAACAAATTTTCCTAATCTTTCTGTTCAAGCGCCATCTAC”, the binding signal is 1.16 RPM ratio (pull-down/input).

“GATGATTGTTCTCCCAGCTGATGAATTTGTTGGGTCGAGTAAACAAATTTTCCTAATCTTTCTGTTCAAGCGCCATCTAC”: the binding signal was 1.56 RPM ratio (pull-down/input).

“GATGATTGTTCTCCCAGCTGATGAATTTTAGGTGTCGAGTAAACAAATTTTCCTAATCTTTCTGTTCAAGCGCCATCTAC”: the binding signal is 0.902 RPM ratio (pull-down/input).

For “GATGATTGTTCTCCCAGCTGATGAATTTACGTCGTCGAGTAAACAAATTTTCCTAATCTTTCTGTTCAAGCGCCATCTAC”, the binding signal was 1.25 RPM ratio (pull-down/input).

As to “GATGATTGTTCTCCCAGCTGATGAATTGCCTAGTTCGAGTAAACAAATTTTCCTAATCTTTCTGTTCAAGCGCCATCTAC”, the binding signal was 0.959 RPM ratio (pull-down/input).

For “GATGATTGTTCTCCCAGCTGATGAATTCGTGTGTTCGAGTAAACAAATTTTCCTAATCTTTCTGTTCAAGCGCCATCTAC”, the binding signal was 1.22 RPM ratio (pull-down/input).

Take “GATGATTGTTCTCCCAGCTGATGAATTGGTGCATTCGAGTAAACAAATTTTCCTAATCTTTCTGTTCAAGCGCCATCTAC”: the binding signal was 1.35 RPM ratio (pull-down/input).

On to “GATGATTGTTCTCCCAGCTGATGAATTACCATTTTCGAGTAAACAAATTTTCCTAATCTTTCTGTTCAAGCGCCATCTAC”, for which the binding signal is 1.18 RPM ratio (pull-down/input).

The values above are taken from article PMC12820563, “FoxP3 forms a head-to-head dimer in vivo and stabilizes its multimerization on adjacent microsatellites”.
